Sampled rows, rich in hits. Any-hit rate of the full collection: about 0.9%.
PPARg SRC2 recr: agonists of PPARg-SRC-2 recruitment, primary screen, biochemical, HTS. 200,000 tested, 0.34% active. AID 1032, 2008. activation, % at 8 µM. PPARgamma LBD-SRC-2 recruitment. Peroxisome proliferator-activated receptor gamma (Homo sapiens), P37231; in the data active = activation above about 22%;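 also: 0% = vehicle and 100% = reference agonist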
Target sequence (P37231 whole entry, looked up, the tested form may be a part): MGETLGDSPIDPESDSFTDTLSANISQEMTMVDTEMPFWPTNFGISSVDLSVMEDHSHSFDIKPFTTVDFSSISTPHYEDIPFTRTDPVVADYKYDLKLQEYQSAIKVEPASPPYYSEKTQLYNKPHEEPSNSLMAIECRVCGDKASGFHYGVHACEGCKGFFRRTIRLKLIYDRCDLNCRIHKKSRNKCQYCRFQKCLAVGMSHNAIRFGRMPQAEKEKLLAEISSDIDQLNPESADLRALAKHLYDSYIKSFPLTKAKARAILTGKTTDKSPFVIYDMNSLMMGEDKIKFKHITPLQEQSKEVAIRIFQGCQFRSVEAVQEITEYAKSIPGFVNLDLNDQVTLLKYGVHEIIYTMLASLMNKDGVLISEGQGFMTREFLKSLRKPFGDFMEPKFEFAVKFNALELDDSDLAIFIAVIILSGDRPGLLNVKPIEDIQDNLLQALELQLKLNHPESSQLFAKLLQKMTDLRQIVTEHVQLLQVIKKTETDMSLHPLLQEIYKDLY
PPARg SRC3 recr: PPARgamma agonists recruiting SRC-3 coactivator, primary screen, biochemical; biochemical PPARgamma/SRC-3 coactivator recruitment assay; AID 731, 2007; Peroxisome proliferator-activated receptor gamma (Homo sapiens), P37231; activation, % at 8 µM; 200,000 tested, 0.26% active; in the data active = activation above about 23%;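 also: 0% = DMSO and 100% = reference agonist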
SRC1 TRFRET art: TR-FRET detection interference compounds, primary screen, artefact control for PPARgamma SRC-1 recruitment agonists, biochemical, TR-FRET emission ratio; TR-FRET detection artefact counter-screen; hits give high values; TR-FRET ratio at 8 µM; 99,000 tested, 0.34% active; AID 1051, 2008; in the data active = TR-FRET ratio above about 2300
PPARg SRC-1 ag: PPARgamma agonists recruiting SRC-1 coactivator, primary screen, biochemical; Peroxisome proliferator-activated receptor gamma (Homo sapiens), P37231; PPARgamma-SRC-1 coactivator recruitment biochemical assay; activation, % at 8 µM; 200,000 tested, 0.41% active; AID 631, 2007; in the data active = activation above about 19%;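 also: 0% = DMSO and 100% = reference agonist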
TR-FRET SRC-2 ct: TR-FRET signal artefacts, primary screen, artefact control for PPARgamma SRC-2 agonist project, biochemical. TR-FRET artefact counter-screen; hits give high values. TR-FRET ratio at 8 µM. 200,000 tested, 0.4% active. AID 1049, 2008
SRC3 TRFRET art: TR-FRET detection interference compounds, artefact control for PPARgamma SRC-3 recruitment agonists, biochemical, TR-FRET ratio; TR-FRET artefact counter-screen, PPARgamma/SRC-3 format; hits give high values; TR-FRET ratio at 8 µM; 99,000 tested, 0.39% active; AID 1048, 2008
PPARg SRC2 ag: agonists of PPARgamma SRC-2 coactivator recruitment, confirmation, biochemical, HTS; biochemical SRC-2 recruitment by PPARgamma; 790 tested, 52% active; shares compounds with PPARg SRC3 recr; activation, % at 8 µM; in the data active = activation above about 22%;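 also: 0% = vehicle alone and 100% = reference agonist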
PPARg SRC1 ag: PPARgamma agonists recruiting SRC-1 coactivator, confirmation, biochemical | activation, % at 8 µM | 790 tested, 43% active | PPARgamma–SRC-1 coactivator recruitment biochemical assay | shares compounds with PPARg SRC3 recr; in the data active = activation above about 20%;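 also: 0% = vehicle wells and 100% = reference agonist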
PPARg SRC3 ag: PPARgamma-driven SRC-3 coactivator recruitment agonists, confirmation, biochemical; shares compounds with PPARg SRC3 recr; biochemical PPARgamma-SRC-3 coactivator recruitment, agonist mode; activation, % at 8 µM; 790 tested, 29% active; in the data active = activation above about 24%;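 also: 0% = vehicle wells and 100% = reference agonist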
Numbers without * were called inactive. Rule as the data show it, unless noted: active = TR-FRET ratio above about 2000; inactive = the rest.

For O=C(CN1C(=O)c2ccccc2S1(=O)=O)Nc1ccccc1 the results were PPARg SRC2 recr -7, PPARg SRC3 recr -5, PPARg SRC-1 ag -6 and TR-FRET SRC-2 ct 1472.
`O=C(CCC1CCCC1)N1CCC(N2CCCCCC2)CC1` gave PPARg SRC2 recr 3, PPARg SRC3 recr -3, SRC1 TRFRET art 1857, PPARg SRC-1 ag 3, TR-FRET SRC-2 ct 1670 and SRC3 TRFRET art 1647.
`Cc1nnc(N2C(=O)C(O)=C(C(=O)c3ccco3)C2c2ccc(C(C)(C)C)cc2)s1` (configuration not stated) gave PPARg SRC2 recr 28*, PPARg SRC3 recr 42*, PPARg SRC-1 ag 31*, TR-FRET SRC-2 ct 2126*, PPARg SRC2 ag 39*, PPARg SRC1 ag 31* and PPARg SRC3 ag 25*.
CN(C)/C=N/C1=C(C#N)C(c2cccs2)c2ccc3ccccc3c2O1 (configuration not stated) was read as PPARg SRC2 recr 9, PPARg SRC3 recr 2, SRC1 TRFRET art 1631, PPARg SRC-1 ag 3, TR-FRET SRC-2 ct 1717 and SRC3 TRFRET art 1664.
`S=c1[nH]c(-c2ccc(Cl)cc2)cs1` gave PPARg SRC2 recr 30*, PPARg SRC3 recr 17, SRC1 TRFRET art 2339*, PPARg SRC-1 ag 27*, TR-FRET SRC-2 ct 1997*, SRC3 TRFRET art 2141*, PPARg SRC2 ag 27*, PPARg SRC1 ag 19 and PPARg SRC3 ag 17.
CC(C)COC(=O)CNc1n[nH]c(=S)[nH]c1=O was read as PPARg SRC2 recr 63*, PPARg SRC3 recr 86*, PPARg SRC-1 ag 52*, TR-FRET SRC-2 ct 2814*, PPARg SRC2 ag 78*, PPARg SRC1 ag 58* and PPARg SRC3 ag 52*.
Cc1ccc2cc(C=O)c(Cl)nc2c1 was read as PPARg SRC2 recr 4, PPARg SRC3 recr 2, SRC1 TRFRET art 1787, PPARg SRC-1 ag 5, TR-FRET SRC-2 ct 1673 and SRC3 TRFRET art 1612.
COc1ccc(CC(=O)Nc2ccc(-c3nc4cc(C)ccc4o3)c(O)c2)cc1OC was read as PPARg SRC2 recr 2, PPARg SRC3 recr 24, PPARg SRC-1 ag 43*, TR-FRET SRC-2 ct 1476, PPARg SRC2 ag 41*, PPARg SRC1 ag 28* and PPARg SRC3 ag 25*.
For COCCNc1oc(-c2cccs2)nc1S(=O)(=O)c1ccc(C)cc1 the results were PPARg SRC2 recr -4, PPARg SRC3 recr 5, SRC1 TRFRET art 1747, PPARg SRC-1 ag 4, TR-FRET SRC-2 ct 1626 and SRC3 TRFRET art 1609.
O=C(CSc1ccc(-c2cccs2)nn1)c1cccs1 was read as PPARg SRC2 recr 10, PPARg SRC3 recr 9, SRC1 TRFRET art 1848, PPARg SRC-1 ag 3, TR-FRET SRC-2 ct 1551 and SRC3 TRFRET art 1564.
Screening Cn1c(-c2sc3cc(C(F)(F)F)cnc3c2-c2cccnc2)n[nH]c1=S returned PPARg SRC2 recr 19, PPARg SRC3 recr 30*, PPARg SRC-1 ag 19*, TR-FRET SRC-2 ct 1633, PPARg SRC2 ag 72*, PPARg SRC1 ag 57* and PPARg SRC3 ag 44*.
CCC1(C(=O)c2ccc(Cl)cc2)C2c3ccccc3OC(=O)C21C(=O)Nc1ccccc1 (configuration not stated) was read as PPARg SRC2 recr 2, PPARg SRC3 recr 0, SRC1 TRFRET art 1535, PPARg SRC-1 ag 6, TR-FRET SRC-2 ct 1624 and SRC3 TRFRET art 1641.
N#Cc1ccsc1NC(=O)CN1CCN(S(=O)(=O)c2ccc3ccccc3c2)CC1 was read as PPARg SRC2 recr 28*, PPARg SRC3 recr 8, SRC1 TRFRET art 2399*, PPARg SRC-1 ag 19, TR-FRET SRC-2 ct 2346*, SRC3 TRFRET art 2536*, PPARg SRC2 ag 11, PPARg SRC1 ag 10 and PPARg SRC3 ag 6.
For Cc1ccccc1OCC(=O)NC(=S)Nc1ccc2c3c(cccc13)CC2 the results were PPARg SRC2 recr 11, PPARg SRC3 recr 14, PPARg SRC-1 ag 8 and TR-FRET SRC-2 ct 1639.
CC1CC(C(F)(F)F)n2nc(C(=O)O)cc2N1 (configuration not stated) was read as PPARg SRC2 recr 0, PPARg SRC3 recr -15, PPARg SRC-1 ag -5 and TR-FRET SRC-2 ct 1390.
Screening CCN(CC)c1ccc(NC(=O)/C=C/c2cc(Br)ccc2OC)cc1 returned PPARg SRC2 recr 17, PPARg SRC3 recr 13, PPARg SRC-1 ag 24*, TR-FRET SRC-2 ct 1525, PPARg SRC2 ag 1, PPARg SRC1 ag 4 and PPARg SRC3 ag 3.
`COC(=O)Cn1c(=NC(=O)c2cc(-c3cccs3)nc3ccccc23)sc2cc(S(N)(=O)=O)ccc21` gave PPARg SRC2 recr 5, PPARg SRC3 recr 3, SRC1 TRFRET art 1658, PPARg SRC-1 ag 4, TR-FRET SRC-2 ct 1499 and SRC3 TRFRET art 1741.
For C=CCOc1cccc(C2C(C(=O)c3ccc(C)o3)=C(O)C(=O)N2c2nccs2)c1 (configuration not stated) the results were PPARg SRC2 recr 32*, PPARg SRC3 recr 23, PPARg SRC-1 ag 24*, TR-FRET SRC-2 ct 2025*, PPARg SRC2 ag 2, PPARg SRC1 ag -1 and PPARg SRC3 ag 3.
`O=c1c2cnn(-c3ccccc3)c2nc(-c2ccco2)n1-c1ccccc1` gave PPARg SRC2 recr 10, PPARg SRC3 recr 6, PPARg SRC-1 ag -1 and TR-FRET SRC-2 ct 1611.
N#Cc1c(N)nc2c3c(sc(=N)c2c1N)NC(=O)CC3c1ccccc1 (configuration not stated) was read as PPARg SRC2 recr 20, PPARg SRC3 recr 26*, PPARg SRC-1 ag 27*, TR-FRET SRC-2 ct 2053*, PPARg SRC2 ag 5, PPARg SRC1 ag 5 and PPARg SRC3 ag 8.
`S=c1[nH]ncn2c1cc1oc3ccccc3c12` gave PPARg SRC2 recr 37*, PPARg SRC3 recr 28*, SRC1 TRFRET art 2955*, PPARg SRC-1 ag 31*, TR-FRET SRC-2 ct 2319*, SRC3 TRFRET art 2852*, PPARg SRC2 ag 5, PPARg SRC1 ag -2 and PPARg SRC3 ag 4.

Bioassay records deposited in PubChem BioAssay by The Scripps Research Institute Molecular Screening Center.
